Our source for the AC50 and outcome values is PubChem BioAssay (EPA / NIEHS).

A short description of experiment [1]: ATG_TCF_b_cat_CIS: Attagene CIS-FACTORIAL HepG2 Assay for human T-Cell-Factor with beta-catenin (TCF/b-cat) (AID 2282965). Conditions: HepG2 TCF/beta-catenin cis-reporter transcription, actives raise or lower the signal. In a few lines:
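Using capillary electrophoresis as the read-out, labelled reporter cDNA fragments from transiently transfected HepG2 were sized and quantified. Exposure lasted 24 hours; activity in either direction was referenced to DMSO.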

A short description of experiment [2]: ATG_TAL_CIS: Attagene CIS-FACTORIAL HepG2 Assay for human TAL Basal Promoter (AID 2282966).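 Also: background control endpoint measuring basal TAL promoter reporter mRNA not a specific factor.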 The settings on record: HepG2 Attagene cis-factorial TAL promoter reporter; actives raise or lower the signal. An outline of the steps:
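HepG2 cells transiently transfected with multiplexed cis-promoter reporter units, dosed 24 h. Reporter mRNA quantified by RT-PCR, 6-FAM labelling, HpaI digestion and capillary electrophoresis; TAL basal promoter serves as background control, fitted bidirectionally versus DMSO.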

Experiment [3] can be described thus: ATG_TGFb_CIS: Attagene CIS-FACTORIAL HepG2 Assay for human Transforming Growth Factor (TGF) (AID 2282967). The settings on record: HepG2 Attagene CIS TGFb reporter, mRNA transcription; actives raise or lower the signal. In a few lines: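 After a 24-hour incubation with compound, transfected HepG2 cells were lysed for RNA; reporter cDNA was amplified, fluorescently end-labeled and separated by CE. DMSO served as baseline for bidirectional fits.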

Experiment [4] addresses Nuclear receptor subfamily 1 group I member 3 (Homo sapiens) (UniProt Q14994). Nature of the experiment: ATG_CAR_TRANS: Attagene TRANS-FACTORIAL HepG2 Assay for human Constitutive Androstane Receptor (CAR) (AID 2282969; active = hit-call score of the fitted dose curve at least 0.9, where 1 is the maximum;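 also: activators raise reporter mRNA above DMSO so AC50 marks induction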). Conditions: HepG2 Attagene TRANS-FACTORIAL CAR reporter. An outline of the steps: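 HepG2 cells transiently transfected with multiplexed GAL4-UAS reporter units expressing chimeric NR-Gal4 proteins; compound exposure 24 h. Reporter mRNA measured by RT-PCR, 6-FAM labelling, HpaI digestion and capillary electrophoresis; gain-of-signal fitted against DMSO baseline.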

The target of experiment [5] is Estrogen receptor (Homo sapiens) (UniProt P03372). As to the kind of experiment: ATG_ERa_TRANS: Attagene TRANS-FACTORIAL HepG2 Assay for human Estrogen Receptor alpha (ERa) (AID 2282970; active = hit-call score of the fitted dose curve at least 0.9, where 1 is the maximum). The settings on record: HepG2 Attagene TRANS ERa GAL4 reporter, mRNA. An outline of the steps: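 HepG2 cells transiently transfected with multiplexed GAL4-UAS reporter units read out chimeric NR-Gal4 activity. After 24 h compound exposure, reporter mRNA was quantified by RT-PCR, 6-FAM labeling, HpaI digestion and capillary electrophoresis, relative to DMSO.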
Sequence of Estrogen receptor (Homo sapiens) (P03372 whole entry, looked up, the tested form may be a part): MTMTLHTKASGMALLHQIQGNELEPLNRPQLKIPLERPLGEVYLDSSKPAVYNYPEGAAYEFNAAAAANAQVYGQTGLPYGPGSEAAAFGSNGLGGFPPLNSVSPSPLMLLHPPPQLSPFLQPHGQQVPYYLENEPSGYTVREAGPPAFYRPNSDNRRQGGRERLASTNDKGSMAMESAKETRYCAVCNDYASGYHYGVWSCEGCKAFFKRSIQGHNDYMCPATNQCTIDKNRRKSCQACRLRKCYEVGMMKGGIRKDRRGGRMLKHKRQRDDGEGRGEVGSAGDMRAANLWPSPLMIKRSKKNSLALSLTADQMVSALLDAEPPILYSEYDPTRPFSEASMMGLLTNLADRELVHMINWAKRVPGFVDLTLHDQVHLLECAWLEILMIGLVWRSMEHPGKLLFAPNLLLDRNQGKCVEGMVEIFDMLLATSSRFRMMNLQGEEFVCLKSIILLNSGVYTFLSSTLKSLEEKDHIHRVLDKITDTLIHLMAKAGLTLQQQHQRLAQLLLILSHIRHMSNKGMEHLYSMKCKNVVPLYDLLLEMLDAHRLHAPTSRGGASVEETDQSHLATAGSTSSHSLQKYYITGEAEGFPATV

Experiment [6] addresses X-box-binding protein 1 (Homo sapiens) (UniProt P17861). As to the kind of experiment: ATG_Xbp1_CIS: Attagene CIS-FACTORIAL HepG2 Assay for human X-box Binding Protein 1 (XBP1) (AID 2282972). The settings on record: HepG2 XBP1 cis-element reporter, Attagene multiplex; actives raise or lower the signal. In a few lines:
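HepG2 cells transiently transfected with multiple cis-element reporter units report endogenous TF activity; 24 h exposure, then reporter mRNA measured by RT-PCR, 6-FAM labelling, HpaI digestion and capillary electrophoresis. Bidirectional fitting versus DMSO.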

Experiment [7] can be described thus: ATG_M_19_TRANS: Attagene TRANS-FACTORIAL HepG2 Assay for M19 Transcription Factor (Internal Marker) (AID 2282974; active = hit-call score of the fitted dose curve at least 0.9, where 1 is the maximum). Conditions: HepG2 Attagene TRANS-FACTORIAL M19 internal marker reporter. An outline of the steps:
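Measured here: internal-marker reporter transcript from HepG2 cells transfected with MRTUs, harvested at 24 h. cDNA PCR products were 6-FAM labelled by primer extension, cut with HpaI for 2 h at 37 C, and resolved by CE.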

In experiment [8] the target is Steroid hormone receptor ERR1 (Homo sapiens) (UniProt P11474). As to the kind of experiment: ATG_ERRa_TRANS: Attagene TRANS-FACTORIAL HepG2 Assay for human Estrogen-Related Receptor alpha (ERRa) (AID 2282971; active = hit-call score of the fitted dose curve at least 0.9, where 1 is the maximum). The settings on record: HepG2 Attagene TRANS reporter, ERRa transactivation. An outline of the steps:
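HepG2 cells transiently transfected with GAL4-UAS reporter units and chimeric NR-Gal4 constructs; after 24 hour compound incubation, reporter mRNA quantified by RT-PCR, fluorescent labelling and capillary electrophoresis, gain of signal versus DMSO.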

Experiment [9] is described as follows: ATG_VDRE_CIS: Attagene CIS-FACTORIAL HepG2 Assay for human Vitamin D Receptor Element (VDRE) (AID 2282968). The settings on record: HepG2 VDRE cis-reporter transcription, actives raise or lower the signal. An outline of the steps:
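HepG2 cells transiently transfected with cis-element reporter units, dosed 24 h; reporter mRNA measured by RT-PCR, 6-FAM labeling, HpaI digestion and capillary electrophoresis. Activity fitted bidirectionally against DMSO baseline.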

Molecules are shown by their SMILES. Values joined by “and” are separate entries in the source; they are usually repeats but may differ in a detail not shown here. Equal entries are not always repeated. Inconclusive results are not listed. The source holds several records for some structures; these can differ, active in one and inactive in another. Active and inactive are the calls of the source. The calls were made as follows, unless noted: active = hit-call score of the fitted dose curve at least 0.9, where 1 is the maximum; inactive = score below 0.9.

Sequence of X-box-binding protein 1 (Homo sapiens) (P17861 whole entry, looked up): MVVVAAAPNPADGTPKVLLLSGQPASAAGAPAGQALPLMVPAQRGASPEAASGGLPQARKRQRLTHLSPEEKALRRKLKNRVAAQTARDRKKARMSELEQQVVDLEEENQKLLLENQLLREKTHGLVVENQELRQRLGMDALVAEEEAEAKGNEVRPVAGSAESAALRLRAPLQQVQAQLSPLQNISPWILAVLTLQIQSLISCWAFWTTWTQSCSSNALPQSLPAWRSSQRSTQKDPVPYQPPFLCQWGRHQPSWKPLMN
Sequence of Nuclear receptor subfamily 1 group I member 3 (Homo sapiens) (Q14994 whole entry, looked up, the tested form may be a part): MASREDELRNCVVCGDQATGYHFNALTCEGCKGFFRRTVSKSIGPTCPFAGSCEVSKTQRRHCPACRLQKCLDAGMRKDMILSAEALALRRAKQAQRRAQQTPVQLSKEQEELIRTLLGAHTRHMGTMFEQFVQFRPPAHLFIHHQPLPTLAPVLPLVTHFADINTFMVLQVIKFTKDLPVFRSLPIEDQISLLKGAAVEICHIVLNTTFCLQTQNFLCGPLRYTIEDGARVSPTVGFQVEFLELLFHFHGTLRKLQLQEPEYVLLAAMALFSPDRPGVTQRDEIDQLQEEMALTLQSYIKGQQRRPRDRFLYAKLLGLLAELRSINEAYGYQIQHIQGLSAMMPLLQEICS
Sequence of Steroid hormone receptor ERR1 (Homo sapiens) (P11474 whole entry, looked up, the tested form may be a part): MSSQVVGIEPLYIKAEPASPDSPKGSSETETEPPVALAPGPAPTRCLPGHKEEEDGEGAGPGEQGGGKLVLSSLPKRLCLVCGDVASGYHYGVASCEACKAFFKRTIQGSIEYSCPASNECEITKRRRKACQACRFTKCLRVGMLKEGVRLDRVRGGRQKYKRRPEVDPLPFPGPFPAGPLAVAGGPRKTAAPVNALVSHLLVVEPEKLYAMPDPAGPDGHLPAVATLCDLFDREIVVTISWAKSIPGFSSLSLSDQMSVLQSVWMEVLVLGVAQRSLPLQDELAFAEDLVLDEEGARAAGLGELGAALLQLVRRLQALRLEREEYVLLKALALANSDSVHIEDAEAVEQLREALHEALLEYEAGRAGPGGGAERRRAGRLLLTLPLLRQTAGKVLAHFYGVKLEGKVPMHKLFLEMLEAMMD

In the case of `CC(C)(C)c1cc(C(C)(C)C)c(O)c(C(C)(C)C)c1`, the AC50 (commonly the concentration giving half of the maximal activity seen) was 87.1 µM (active) in experiment [1] and 20.3 µM (active) in experiment [6]. In addition, the call in experiment [1], in experiment [2], in experiment [3], in [4], in [5] and in experiment [6] was inactive. In addition, the molecule was called inactive in experiment [7].

In the case of `O=C(O)c1ccccc1C(c1ccc(O)cc1)c1ccc(O)cc1`, the AC50 in [1] is 166 µM (active). For the same molecule, the molecule was classed as inactive in experiment [1], in experiment [2], in experiment [3], in [8], in experiment [6] and in experiment [7].

For `CCCCCCCCCCCCN1CCCC1=O`, the outcome in [1], in experiment [2], in experiment [9], in experiment [5], in [8] and in experiment [6] was inactive. Also, in experiment [7], the outcome was inactive.

With `O=C1OC2(c3ccccc31)c1cc(Br)c(O)c(Br)c1Oc1c2cc(Br)c(O)c1Br`, the result in experiment [1], in experiment [2], in [9], in experiment [4], in [5] and in [6] was inactive. The molecule was classed as inactive in experiment [7]. Besides, the AC50 is 56.4 µM (active) in [9] and 66.7 µM (active) in experiment [6].

`CC1=C(/C=C/C(C)=C/C=C/C(C)=C/C(=O)O)C(C)(C)CCC1`: the AC50 is 23.7 µM (active) and 102 µM (active) in [1]; 6.62 µM (active) and 11.9 µM (active) in experiment [9]; 44.3 µM (active) and 8.86 µM (active) in experiment [6]. The molecule was classed as inactive in experiment [2], in experiment [3] and in experiment [7].

Regarding `CCCOC(=O)c1ccc(O)cc1`, the molecule was classed as inactive in experiment [1], in experiment [2], in [9], in [4], in experiment [8] and in experiment [6]. For the same molecule, the result in experiment [7] was inactive. For the same molecule, the AC50 in experiment [9] was 139 µM (active); in [5], 6.31 µM (active) and 20.8 µM (active); in experiment [6], 73.5 µM (active).

Regarding `CCCCCCCC(=O)O`, the outcome in experiment [1], in [2], in experiment [9], in experiment [4], in experiment [5] and in experiment [6] was inactive. Further, the outcome in [7] was inactive.

As to `OCCC(F)(F)C(F)(F)C(F)(F)C(F)(F)C(F)(F)C(F)(F)F`, the molecule was classed as inactive in [1], in experiment [2], in experiment [4], in [5] and in [6]. Besides, the AC50 in experiment [6] was 134 µM (active).

Turning to `CCCCCCCCC(=O)O`, the outcome in [1], in experiment [2], in experiment [5], in experiment [6] and in experiment [7] was inactive.

In the case of `CN1CCN(c2ccccc2/C=C2\SCCN(c3ccc(Cl)c(Cl)c3)C2=O)CC1`, the call in [1], in experiment [2], in experiment [9], in experiment [4], in [5] and in experiment [8] was inactive. Besides, the outcome in experiment [6] was inactive.

`CN(C)C=O`: the molecule was called inactive in experiment [1], in experiment [2], in experiment [3], in [5], in experiment [6] and in [7].

As to `CC(C)(C)c1cccc(C(C)(C)C)c1O`, the AC50 in [1] was 173 µM (active); in [5], 61.4 µM (active); in [6], 144 µM (active). The result in experiment [2] and in [4] was inactive.

Take `Oc1cc2ccccc2c2ccccc12`: the result in [1], in [2], in experiment [9], in experiment [5], in experiment [6] and in experiment [7] was inactive.

For the molecule `C#C[C@]1(O)CC[C@H]2[C@@H]3CCC4=CC(=O)CC[C@@H]4[C@H]3CC[C@@]21C`, the outcome in experiment [1], in experiment [2], in experiment [4], in [6] and in experiment [7] was inactive.

`Cc1ccc(S(=O)(=O)O)c(C)c1`: the result in experiment [1], in experiment [2], in experiment [9], in [4], in experiment [5] and in experiment [8] was inactive. The call in [6] and in experiment [7] was inactive.

With `CC(C)CCCCCCOC(=O)CCCCC(=O)OCCCCCCC(C)C`, the result in experiment [1], in [2], in experiment [9], in experiment [6] and in experiment [7] was inactive.

As to `CCCCCCCCCCCCc1ccccc1S(=O)(=O)O`, the molecule was called inactive in [1], in experiment [2], in experiment [9], in experiment [4], in experiment [5] and in [6]. Further, in experiment [7], the call was inactive.

Regarding `CC(O)C(=O)O` (centres undefined), the result in experiment [1], in experiment [2], in experiment [9], in experiment [4], in [5] and in experiment [6] was inactive. The molecule was called inactive in experiment [7].

Turning to `COCC(C)O` (centres undefined), the outcome in experiment [1], in experiment [2], in experiment [9], in experiment [5], in [8] and in [6] was inactive. Besides, the outcome in [7] was inactive.
